Source: US20200407704, “FUSION PROTEINS AND METHODS FOR SITE-DIRECTED GENOME EDITING” (The Regents of the University of California, published 2020)

T1: hADAR2d (ADAR2 deaminase domain, hADAR2-D WT) (Homo sapiens)
T1 chain: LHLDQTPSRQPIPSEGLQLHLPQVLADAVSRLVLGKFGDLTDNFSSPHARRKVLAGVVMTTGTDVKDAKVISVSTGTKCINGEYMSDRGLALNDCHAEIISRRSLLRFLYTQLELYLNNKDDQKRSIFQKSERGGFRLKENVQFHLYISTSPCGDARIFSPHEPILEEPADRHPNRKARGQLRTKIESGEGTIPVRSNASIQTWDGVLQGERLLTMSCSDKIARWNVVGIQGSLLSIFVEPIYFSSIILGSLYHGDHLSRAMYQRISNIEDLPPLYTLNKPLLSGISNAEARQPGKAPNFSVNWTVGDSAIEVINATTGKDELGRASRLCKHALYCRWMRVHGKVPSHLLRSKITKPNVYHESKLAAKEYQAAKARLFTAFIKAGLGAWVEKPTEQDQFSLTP


Key:
[1] = target: T1, hADAR2d (ADAR2 deaminase domain, …); test: rate stated as similar to substrate b; conditions: tags: Ni-NTA purified (His10, TEV site); label: internal 32P
Experimental: This reconstituted solution was heated to 65° C. for 5 minutes. After the solution was slowly cooled to room temperature, 1.5 μL of RNasin ([…]), 5 μL of 4 mM ATP, and 1 μL of T4 DNA ligase (400 U/μL) were added to the solution so that the final reaction volume was 20 μL . The reaction was incubated at 30° C. for 2 hours, then 2 μL of 40 μM trap DNA were added to the splint ligation reaction. The splint ligation products were purified as described above. Purified ³²P labeled top strand was hybridized with the corresponding bottom strand 24-nt oligonucleotide as described above. Deamination reactions were carried out as previously described (21) with the following modifications. For the partially 2′-deoxy-modified substrates, the final reaction volume was 10 μL. The final enzyme concentration was 300 nM. The final RNA concentration was 10 nM. The final reaction solution contained 16 mM Tris-HCl, pH 7.4, 3.3% glycerol, 1.6 mM EDTA, 0.003% NP-40, 60 mM KCl, 7.1 mM NaCl, 0.5 mM DTT, 160 units/mL RNasin, and 1 μg/mL yeast tRNA. Reactions were quenched by adding 190 μL 95° C. nuclease-free water followed by incubation at 95° C. for 5 minutes. […] The TLC was visualized by exposure to storage phosphor imaging plates (Molecular Dynamics) on a Typhoon phosphorimager (Molecular Dynamics) and quantified by volume integration using ImageQuant software (Molecular Dynamics). […]

[2] = target: T1, hADAR2d (ADAR2 deaminase domain, …); test: deamination rate, 300 nM enzyme; conditions: tags: Ni-NTA purified (His10, TEV site); label: internal 32P
Experimental: For the partially 2′-deoxy-modified substrates, the final reaction volume was 10 μL. The final enzyme concentration was 300 nM. The final RNA concentration was 10 nM. The final reaction solution contained 16 mM Tris-HCl, pH 7.4, 3.3% glycerol, 1.6 mM EDTA, 0.003% NP-40, 60 mM KCl, 7.1 mM NaCl, 0.5 mM DTT, 160 units/mL RNasin, and 1 μg/mL yeast tRNA. Reactions were quenched by adding 190 μL 95° C. nuclease-free water followed by incubation at 95° C. for 5 minutes. Deaminated products were purified by phenol-chloroform extraction and ethanol precipitation. The product-containing solution was lyophilized to dryness and suspended in 50 μL of 1×TE solution, followed by digestion with nuclease P1. The resulting 5′-mononucleotides were resolved by thin-layer chromatography (TLC, Macherey-Nagel) (22). The TLC was visualized by exposure to storage phosphor imaging plates (Molecular Dynamics) on a Typhoon phosphorimager (Molecular Dynamics) and quantified by volume integration using ImageQuant software (Molecular Dynamics). […] Statistical significance between groups was determined by t tests using QuickCalcs (GraphPad Software). hADAR2 wt deamination was carried out twice, deamination with other proteins was carried out in triplicate.

Binder	binding signal [1] [fold slower than N1]	relative deamination rate [2] [fold slower than N1]
partially deoxy duplex (substrate c) (mixed, 2'-deoxy at top UAGA) RNA 1: GCUCGCGAUGCUAGAGGGCUCUGC RNA 2: GCAGAGCCCCCCAGCAUCGCGAGC	~15	–
partially deoxy duplex (substrate b) (mixed, 2'-deoxy at top UAGA and at bottom C opposite edited A) RNA 1: GCUCGCGAUGCUAGAGGGCUCUGC RNA 2: GCAGAGCCCCCCAGCAUCGCGAGC	–	~15
